Common to all, as to settings: mRNA level, 48 h; actives raise or lower the signal
Read-out in one assay: Caspase-3 (Homo sapiens) (UniProt P42574)
The assay can be described thus: LTEA_HepaRG_CASP3: Life Technologies and Expression Analysis (LTEA) Assay for cysteine-aspartic acid protease (CASP3) using HepaRG (AID 2283477). The procedure, abridged:
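Transcript-level assay: CASP3 mRNA in human HepaRG after 48 h treatment, eight half-log concentrations from 100 uM in 0.5% DMSO, quantified by qRT-PCR.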

Read-out in assay [1]: Cytochrome P450 (CYP24A1), CYP24A1 (gene 1591)
Description: LTEA_HepaRG_CYP24A1: Life Technologies and Expression Analysis (LTEA) Assay for Cytochrome P450 (CYP24A1) using HepaRG (AID 2283478). In outline: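 Gene expression of CYP24A1 by TaqMan qRT-PCR in HepaRG after 48 h treatment, highest concentration 100 uM; activity fitted in both directions relative to DMSO vehicle.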

Read-out in assay [2]: Cytochrome P450 (CYP1A2), CYP1A2 (gene 1544)
Description: LTEA_HepaRG_CYP1A2: Life Technologies and Expression Analysis (LTEA) Assay for Cytochrome P450 (CYP1A2) using HepaRG (AID 2283479). The procedure, abridged: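 In duplicate wells, HepaRG cultures maintained in 0.5% DMSO were treated 48 h across an 8-point, half-log series topping at 100 uM; phenobarbital (1 mM) served as induction control. Expression was read by qRT-PCR.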

Read-out in assay [3]: cysteine-aspartic acid protease (CASP8), CASP8 (gene 841)
The assay can be described thus: LTEA_HepaRG_CASP8: Life Technologies and Expression Analysis (LTEA) Assay for cysteine-aspartic acid protease (CASP8) using HepaRG (AID 2283480). The procedure, abridged: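 CASP8 transcript measured by TaqMan qRT-PCR with ACTB/GAPDH/POLR2A normalization, after 48 h chemical exposure of HepaRG cells in serum-free induction medium. Eight concentrations, top 100 uM, half-log steps, 0.5% DMSO vehicle; fits in both directions versus DMSO.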

Read-out in assay [4]: Cytochrome P450 (CYP2B6), CYP2B6 (gene 1555)
The assay can be described thus: LTEA_HepaRG_CYP2B6: Life Technologies and Expression Analysis (LTEA) Assay for Cytochrome P450 (CYP2B6) using HepaRG (AID 2283481). The procedure, abridged: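 Human HepaRG, 48 h dosing, 0.5% DMSO vehicle, top dose 100 uM. CYP2B6 transcript by qRT-PCR, housekeeping-normalized, bidirectional curve fit.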

Read-out in assay [5]: Cytochrome P450 2C19 (Homo sapiens) (UniProt P33261)
The assay can be described thus: LTEA_HepaRG_CYP2C19: Life Technologies and Expression Analysis (LTEA) Assay for CYP2C19 using HepaRG (AID 2283482). The procedure, abridged: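 Endpoint: CYP2C19 mRNA change, bidirectional fit vs 0.5% DMSO. Cells: HepaRG, 48 h exposure, eight-point series topping at 100 uM. Quantitation: qRT-PCR normalized to ACTB, GAPDH, POLR2A.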

Read-out in another assay: CYP2C8 (gene 1558)
Description: LTEA_HepaRG_CYP2C8: Life Technologies and Expression Analysis (LTEA) Assay for CYP2C8 using HepaRG (AID 2283483). In outline:
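CYP2C8 expression measured by TaqMan qRT-PCR and normalized to three housekeeping genes. HepaRG cultures were treated for 48 h with an eight-point half-log series topping at 100 uM, vehicle 0.5% DMSO, duplicates; fitted both directions against DMSO.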

Read-out in another assay: CYP2C9 (gene 1559)
The assay can be described thus: LTEA_HepaRG_CYP2C9: Life Technologies and Expression Analysis (LTEA) Assay for CYP2C9 using HepaRG (AID 2283484). The procedure, abridged:
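CYP2C9 transcript level, quantified by TaqMan qRT-PCR against three housekeeping genes, was fitted bidirectionally relative to 0.5% DMSO. HepaRG cultures were treated 48 h, in duplicate, at eight half-log concentrations topping at 100 uM.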

Read-out in the next assay: CYP2E1 (gene 1571)
Description: LTEA_HepaRG_CYP2E1: Life Technologies and Expression Analysis (LTEA) Assay for CYP2E1 using HepaRG (AID 2283485). The procedure, abridged:
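Assay uses 48 h exposure of HepaRG hepatic cells, eight concentrations to 100 uM. Expression of CYP2E1 is quantified by TaqMan qRT-PCR with ACTB, GAPDH and POLR2A normalization; curves fitted in both directions relative to vehicle.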

Read-out in a further assay: CYP4A11 (gene 1579)
The assay can be described thus: LTEA_HepaRG_CYP4A11: Life Technologies and Expression Analysis (LTEA) Assay for CYP4A11 using HepaRG (AID 2283486). In outline:
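Human hepatic HepaRG cultures receive duplicate 48 h exposures across a concentration-response series topping at 100 uM. Expression changes in CYP4A11 are measured by qRT-PCR relative to DMSO controls.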

Read-out in assay [6]: DNA damage-inducible transcript 3 (DDIT3), DDIT3 (gene 1649)
The assay can be described thus: LTEA_HepaRG_DDIT3: Life Technologies and Expression Analysis (LTEA) Assay for DNA damage-inducible transcript 3 (DDIT3) using HepaRG (AID 2283488). The procedure, abridged: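 Eight-point concentration-response (100 uM highest, half-log dilutions) in HepaRG, 48 h, duplicate wells. Endpoint: qRT-PCR mRNA, normalized (ACTB, GAPDH, POLR2A), bidirectional fitting with DMSO as baseline.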

Read-out in assay [7]: Pro-epidermal growth factor (Homo sapiens) (UniProt P01133)
Description: LTEA_HepaRG_EGF: Life Technologies and Expression Analysis (LTEA) Assay for Epidermal growth factor (EGF) using HepaRG (AID 2283489). The procedure, abridged: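 Concentration-response mRNA assay: HepaRG cells dosed 48 h (max 100 uM, 0.5% DMSO), EGF measured by qRT-PCR and normalized to ACTB/GAPDH/POLR2A.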

Read-out in assay [8]: Early growth response protein 1 (EGR1) transcription factor, EGR1 (gene 1958)
The assay can be described thus: LTEA_HepaRG_EGR1: Life Technologies and Expression Analysis (LTEA) Assay for Early growth response protein 1 (EGR1) transcription factor using HepaRG (AID 2283490). The procedure, abridged: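 EGR1 transcript levels quantified by qRT-PCR (Fluidigm arrays) against three housekeeping genes after 48 h chemical exposure of HepaRG cells. Eight-point half-log series topping at 100 uM, 0.5% DMSO vehicle, analyzed for gain or loss.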

Read-out in assay [9]: Ezrin (EZR), EZR (gene 7430)
The assay can be described thus: LTEA_HepaRG_EZR: Life Technologies and Expression Analysis (LTEA) Assay for Ezrin (EZR) using HepaRG (AID 2283491). In outline: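 Read-out is EZR transcript level by qRT-PCR, normalized to three housekeeping genes and fitted bidirectionally against the DMSO control. Human HepaRG cells received test chemicals for 48 h at eight half-log concentrations up to 100 uM in 0.5% DMSO.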

Read-out in assay [10]: Cytochrome P450 3A7 (Homo sapiens) (UniProt P24462)
Description: LTEA_HepaRG_CYP3A7: Life Technologies and Expression Analysis (LTEA) Assay for CYP3A7 using HepaRG (AID 2283492). The procedure, abridged:
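qRT-PCR of CYP3A7 in HepaRG lysates after 48 h treatment; concentration-response (8 points, max 100 uM) analysed bidirectionally relative to 0.5% DMSO controls.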

Read-out in another assay: CYP3A5 (gene 1577)
The assay can be described thus: LTEA_HepaRG_CYP3A5: Life Technologies and Expression Analysis (LTEA) Assay for CYP3A5 using HepaRG (AID 2283493). In outline: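 Readout was CYP3A5 mRNA by qRT-PCR. HepaRG cultures were exposed for 48 h in serum-free induction medium to chemicals at up to 100 uM, and responses were fitted in both directions relative to DMSO vehicle.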

Read-out in assay [11]: Fatty Acid-Binding Protein 1 (FABP1), FABP1 (gene 2168)
The assay can be described thus: LTEA_HepaRG_FABP1: Life Technologies and Expression Analysis (LTEA) Assay for Fatty Acid-Binding Protein 1 (FABP1) using HepaRG (AID 2283494). The procedure, abridged:
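FABP1 expression by TaqMan qRT-PCR, normalised to three housekeeping genes, in HepaRG cells after 48 h chemical treatment. Eight-point half-log series topping at 100 uM in 0.5% DMSO, duplicates; gain or loss fitted relative to vehicle.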

Read-out in assay [12]: Cytochrome P450 4A22 (Homo sapiens) (UniProt Q5TCH4)
The assay can be described thus: LTEA_HepaRG_CYP4A22: Life Technologies and Expression Analysis (LTEA) Assay for Cytochrome P450 4A22 (CYP4A22) using HepaRG (AID 2283495). The procedure, abridged: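 Concentration-response (8 points, max 100 uM, 0.5% DMSO) in human HepaRG liver cells after 48 h exposure. CYP4A22 mRNA by TaqMan qRT-PCR with housekeeping-gene normalization.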

Read-out in assay [13]: Cytochrome P450 7A1 (Homo sapiens) (UniProt P22680)
The assay can be described thus: LTEA_HepaRG_CYP7A1: Life Technologies and Expression Analysis (LTEA) Assay for Cytochrome P450 7A1 (CYP7A1) using HepaRG (AID 2283496). The procedure, abridged:
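Using 0.5% DMSO as vehicle and baseline, chemicals were tested in duplicate over an 8-point range from 100 uM on HepaRG cells for 48 h; qRT-PCR signals were normalised to ACTB, GAPDH and POLR2A.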

Read-out in assay [14]: Glutathione S-Transferase (GSTA2), GSTA2 (gene 2939)
The assay can be described thus: LTEA_HepaRG_GSTA2: Life Technologies and Expression Analysis (LTEA) Assay for Glutathione S-Transferase (GSTA2) using HepaRG (AID 2283497). In outline: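 GSTA2 transcript levels came from Fluidigm TaqMan qRT-PCR normalized to three housekeeping genes, fitted in both directions against DMSO. HepaRG cultures received chemicals for 48 h in serum-free induction medium (0.5% DMSO), 8 half-log concentrations up to 100 uM, duplicate.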

Active and inactive are the calls of the source. How the source made its calls: active means hit-call score of the fitted dose curve at least 0.9, where 1 is the maximum; inactive means score below 0.9.

Cytochrome P450 3A7 (Homo sapiens), sequence (P24462 whole entry, looked up): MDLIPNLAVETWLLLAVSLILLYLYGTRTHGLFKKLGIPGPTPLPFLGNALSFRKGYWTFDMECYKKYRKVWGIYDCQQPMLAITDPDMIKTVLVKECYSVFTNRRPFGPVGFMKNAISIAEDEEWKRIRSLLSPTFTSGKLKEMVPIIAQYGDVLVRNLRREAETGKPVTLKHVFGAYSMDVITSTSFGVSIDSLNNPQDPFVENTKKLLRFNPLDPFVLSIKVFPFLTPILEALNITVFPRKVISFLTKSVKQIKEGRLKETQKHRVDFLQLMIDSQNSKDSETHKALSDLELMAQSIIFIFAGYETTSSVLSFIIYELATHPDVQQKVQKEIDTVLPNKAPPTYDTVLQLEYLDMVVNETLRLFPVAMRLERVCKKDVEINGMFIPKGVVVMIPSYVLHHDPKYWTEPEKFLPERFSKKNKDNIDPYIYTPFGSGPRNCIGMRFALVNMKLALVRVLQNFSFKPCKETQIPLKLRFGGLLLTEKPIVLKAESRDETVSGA
Cytochrome P450 2C19 (Homo sapiens), sequence (P33261 whole entry, looked up): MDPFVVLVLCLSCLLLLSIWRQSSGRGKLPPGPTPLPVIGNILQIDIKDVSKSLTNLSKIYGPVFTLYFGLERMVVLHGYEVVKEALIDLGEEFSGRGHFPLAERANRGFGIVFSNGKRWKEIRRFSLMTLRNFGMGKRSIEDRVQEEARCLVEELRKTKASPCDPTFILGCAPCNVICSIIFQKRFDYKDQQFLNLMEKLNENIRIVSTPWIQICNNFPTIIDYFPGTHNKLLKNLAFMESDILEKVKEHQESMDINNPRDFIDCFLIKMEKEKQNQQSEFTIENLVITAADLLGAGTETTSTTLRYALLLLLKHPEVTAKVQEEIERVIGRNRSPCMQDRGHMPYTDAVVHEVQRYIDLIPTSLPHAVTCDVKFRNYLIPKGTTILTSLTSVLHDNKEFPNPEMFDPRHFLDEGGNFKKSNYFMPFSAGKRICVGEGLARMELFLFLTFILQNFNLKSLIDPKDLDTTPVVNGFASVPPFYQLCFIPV
Caspase-3 (Homo sapiens), sequence (P42574 whole entry, looked up): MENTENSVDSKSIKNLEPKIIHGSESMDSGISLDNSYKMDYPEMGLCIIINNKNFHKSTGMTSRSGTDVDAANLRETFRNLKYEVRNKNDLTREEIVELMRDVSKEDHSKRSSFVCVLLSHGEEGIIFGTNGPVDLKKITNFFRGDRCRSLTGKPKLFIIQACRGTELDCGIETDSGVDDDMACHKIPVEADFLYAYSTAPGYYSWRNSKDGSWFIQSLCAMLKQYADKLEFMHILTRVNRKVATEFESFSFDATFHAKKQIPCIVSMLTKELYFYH

As to `O=C(O)C1(c2ccc3c(c2)OC[C@H](Cc2ccc(-c4ccccc4)cc2)[C@H]3O)CCCC1`, the AC50 was 79 µM (active) in the assay with Caspase-3 (Homo sapiens); 25 µM (active) in [2]; 84.5 µM (active) with CYP2E1 (gene 1571); 50 µM (active) in assay [6]; 81.7 µM (active) in assay [8]; 63.1 µM (active) in assay [9]. For the same molecule, the AC50 in the assay with CYP3A5 (gene 1577) is 77 µM (active); in assay [11], 83.9 µM (active); in [14], 80.1 µM (active). Further, the result (in assay [1]; in assay [3]; in assay [4]; in assay [5]; with CYP2C8 (gene 1558); with CYP2C9 (gene 1559)) was inactive. Moreover, the molecule was classed as inactive (with CYP4A11 (gene 1579); in [7]; in assay [10]; in assay [12]; in assay [13]).

`Cc1cc(C)cc(C)c1`: the outcome (with Caspase-3 (Homo sapiens); in assay [1]; in assay [2]; in assay [3]; in assay [4]; in assay [5]) was inactive. For the same molecule, the outcome (with CYP2C8 (gene 1558); in the assay with CYP2C9 (gene 1559); with CYP2E1 (gene 1571); with CYP4A11 (gene 1579); in assay [6]; in [7]) was inactive. Besides, the call (in [8]; in assay [9]; in assay [10]; with CYP3A5 (gene 1577); in [11]; in [12]) was inactive. Besides, the molecule was called inactive in assay [13] and in assay [14].

As for `CC(C)(C)c1ccccc1O`, the molecule was classed as inactive (in the assay with Caspase-3 (Homo sapiens); in assay [1]; in [2]; in [3]; in the assay with CYP2C9 (gene 1559); in the assay with CYP4A11 (gene 1579)). The molecule was called inactive (in assay [6]; in [7]; in [8]; in assay [9]; in the assay with CYP3A5 (gene 1577); in [11]). The result in [12], in [13] and in [14] was inactive. In addition, the AC50 in [4] is 1.63 µM (active); in assay [5] it was 1.47 µM (active); with CYP2C8 (gene 1558) it was 6.35 µM (active); with CYP2E1 (gene 1571), 15.1 µM (active); in assay [10] it was 4.77 µM (active).

Source of the values: PubChem BioAssay (EPA / NIEHS).
